# Data taken from PubChem BioAssay AID1159580 (chemical genetic matrix, 2015).
# The whole screen tested about 5,500 compounds, of which about 2,000 (36%) were called active. Inconclusive results (about 18%) are left out. Some of the results follow. Unmarked numbers belong to inactive results. Rule as the data show it: active = normalized growth mostly below about 0.91 (no sharp cut-off); inconclusive = no clear call, values can overlap the other calls; inactive = mostly above about 0.92.
# Assay: chemical genetic growth profiling, strain panel (AID 1159580);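 also: tested at 20 µM; growth read once vehicle control cultures reached saturation at 30 °C; 1 = growth at the plate median or of vehicle wells; lower values mean less growth of the strain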
# Conditions: S. cerevisiae deletion strains, growth OD
compound,measurement,setting,value
Cc1c(O)c(O)cc2c1CC=C1[C@@]2(C)CC[C@@]2(C)C3C[C@](C)(C(=O)O)CC[C@]3(C)CC[C@]12C (some centres not stated),normalized growth,"locus YJR043C, strain POL32, active compounds read low",0.914
same,normalized growth,"locus YJR066W, strain TOR1, active compounds read low",0.901
same,normalized growth,"locus YKL009W, strain mrt4, active compounds read low",0.986
same,normalized growth,"locus YKL068W, active compounds read low",0.941 (active)
same,normalized growth,"locus YKL085W, strain MDH1 (second series), active compounds read low",0.919 (active)
same,normalized growth,"locus YKL085W, strain MDH1, active compounds read low",0.919 (active)
same,normalized growth,"locus YKL160W, strain elf1, active compounds read low",0.386 (active)
same,normalized growth,"locus YKR001C, strain vps1, active compounds read low",0.728 (active)
same,normalized growth,"locus YKR026C, strain gcn3, active compounds read low",0.804 (active)
same,normalized growth,"locus YKR091W, strain srl3, active compounds read low",0.8 (active)
same,normalized growth,"locus YLL001W, strain dnm1, active compounds read low",0.617 (active)
same,normalized growth,"locus YLL026W, active compounds read low",0.496 (active)
same,normalized growth,"locus YLL041C, strain sdh2, active compounds read low",0.645 (active)
same,normalized growth,"locus YLR027C, strain aat2, active compounds read low",0.433 (active)
same,normalized growth,"locus YLR039C, strain RIC1, active compounds read low",0.616 (active)
same,normalized growth,"locus YLR058C, strain SHM2, active compounds read low",0.894
same,normalized growth,"locus YLR102C, strain apc9, active compounds read low",0.984
same,normalized growth,"locus YLR113W, strain HOG1, active compounds read low",0.651 (active)
same,normalized growth,"locus YLR221C, strain rsa3, active compounds read low",0.4 (active)
same,normalized growth,"locus YLR258W, strain gsy2, active compounds read low",0.398 (active)
same,normalized growth,"locus YLR262C, strain YPT6 (second series), active compounds read low",0.186 (active)
same,normalized growth,"locus YLR262C, strain YPT6, active compounds read low",0.609
same,normalized growth,"locus YLR268W, strain sec22, active compounds read low",0.891
same,normalized growth,"locus YLR320W, strain mms22, active compounds read low",0.221 (active)
same,normalized growth,"locus YLR330W, strain CHS5, active compounds read low",0.877 (active)
same,normalized growth,"locus YLR342W, strain FKS1 (second series), active compounds read low",0.868
same,normalized growth,"locus YLR342W, strain FKS1, active compounds read low",0.561 (active)
same,normalized growth,"locus YLR357W, strain rsc2, active compounds read low",0.657 (active)
same,normalized growth,"locus YLR370C, strain arc18, active compounds read low",0.63 (active)
same,normalized growth,"locus YLR371W, strain rom2, active compounds read low",0.912
same,normalized growth,"locus YLR384C, strain iki3, active compounds read low",0.885 (active)
same,normalized growth,"locus YLR418C, strain cdc73, active compounds read low",0.645 (active)
same,normalized growth,"locus YML016C, strain PPZ1, active compounds read low",0.927
same,normalized growth,"locus YML032C, strain rad52, active compounds read low",0.96
same,normalized growth,"locus YML120C, strain ndi1, active compounds read low",0.568 (active)
same,normalized growth,"locus YML124C, strain tub3, active compounds read low",0.971
same,normalized growth,"locus YMR058W, strain fet3, active compounds read low",0.0953 (active)
same,normalized growth,"locus YMR078C, strain ctf18, active compounds read low",0.984
same,normalized growth,"locus YMR125W, strain sto1, active compounds read low",0.483 (active)
same,normalized growth,"locus YMR129W, active compounds read low",0.764 (active)
same,normalized growth,"locus YMR205C, strain PFK2, active compounds read low",0.364 (active)
same,normalized growth,"locus YMR223W, strain ubp8, active compounds read low",0.906
same,normalized growth,"locus YMR231W, strain pep5, active compounds read low",0.361 (active)
same,normalized growth,"locus YMR307W, strain GAS1, active compounds read low",0.782
same,normalized growth,"locus YNL067W, strain RPL9B, active compounds read low",0.918
same,normalized growth,"locus YNL071W, strain lat1, active compounds read low",0.0934 (active)
same,normalized growth,"locus YNL183C, strain NPR1, active compounds read low",0.837
same,normalized growth,"locus YNL209W, strain ssb2, active compounds read low",0.376 (active)
same,normalized growth,"locus YNL233W, strain BNI4, active compounds read low",0.873
same,normalized growth,"locus YNL248C, strain rpa49, active compounds read low",0.741 (active)
same,normalized growth,"locus YNL250W, strain rad50, active compounds read low",0.972
same,normalized growth,"locus YNL271C, strain bni1, active compounds read low",0.991
same,normalized growth,"locus YNL298W, strain CLA4, active compounds read low",1.01
same,normalized growth,"locus YNL307C, strain MCK1, active compounds read low",0.822 (active)
same,normalized growth,"locus YNL322C, strain KRE1 (second series), active compounds read low",0.935
same,normalized growth,"locus YNL322C, strain KRE1, active compounds read low",0.937
same,normalized growth,"locus YNR049C, strain mso1, active compounds read low",0.72 (active)
same,normalized growth,"locus YNR052C, strain pop2, active compounds read low",0.977
same,normalized growth,"locus YOL012C, strain htz1",0.648
same,normalized growth,"locus YOL147C, strain pex11, active compounds read low",0.976
same,normalized growth,"locus YOR001W, strain rrp6, active compounds read low",0.683 (active)
same,normalized growth,"locus YOR061W, strain CKA2, active compounds read low",0.934
same,normalized growth,"locus YOR069W, strain VPS5, active compounds read low",0.945
same,normalized growth,"locus YOR070C, strain gyp1, active compounds read low",0.393 (active)
same,normalized growth,"locus YOR080W, strain dia2, active compounds read low",0.697 (active)
same,normalized growth,"locus YOR083W, strain WHI5, active compounds read low",0.656 (active)
same,normalized growth,"locus YOR106W, strain vam3, active compounds read low",0.331 (active)
same,normalized growth,"locus YOR136W, strain idh2, active compounds read low",1
same,normalized growth,"locus YOR144C, strain elg1, active compounds read low",0.977
same,normalized growth,"locus YOR184W, strain ser1, active compounds read low",0.812 (active)
same,normalized growth,"locus YOR231W, strain MKK1, active compounds read low",0.917
same,normalized growth,"locus YOR265W, strain rbl2, active compounds read low",0.479 (active)
same,normalized growth,"locus YOR270C, strain vph1, active compounds read low",0.273 (active)
same,normalized growth,"locus YOR290C, strain snf2, active compounds read low",0.434 (active)
same,normalized growth,"locus YOR316C, strain cot1, active compounds read low",0.981
same,normalized growth,"locus YPL051W, strain arl3, active compounds read low",0.248 (active)
same,normalized growth,"locus YPL055C, strain LGE1, active compounds read low",0.755 (active)
same,normalized growth,"locus YPL078C, strain atp4, active compounds read low",0.62 (active)
same,normalized growth,"locus YPL106C, strain sse1, active compounds read low",0.507 (active)
same,normalized growth,"locus YPL240C, strain hsp82, active compounds read low",0.417 (active)
same,normalized growth,"locus YPL241C, strain CIN2, active compounds read low",0.96
same,normalized growth,"locus YPL256C, strain CLN2, active compounds read low",0.856
same,normalized growth,"locus YPR119W, strain clb2, active compounds read low",0.979
same,normalized growth,"locus YPR141C, strain kar3, active compounds read low",0.956
same,normalized growth,"locus YPR163C, strain tif3, active compounds read low",0.924
same,normalized growth,"locus YPR167C, strain met16, active compounds read low",0.948
same,normalized growth,"strain wtn01, active compounds read low",0.93
